Measured values taken from PubChem BioAssay AID1159580 (chemical genetic matrix, 2015).
Hit rate of the full screen: of about 5,500 compounds, about 2,000 (36%) were called active. Inconclusive results (about 18%) are left out. Cut-off read from the data, not from the text of the source: active = normalized growth mostly below about 0.91 (no sharp cut-off); inconclusive = no clear call, values can overlap the other calls; inactive = mostly above about 0.92. Some of the results follow.

Assay: chemical genetic growth profiling, strain panel (AID 1159580);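 note: tested at 20 µM; growth read once vehicle control cultures reached saturation at 30 °C; 1 = growth at the plate median or of vehicle wells; lower values mean less growth of the strain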
Conditions: growth OD
[1] = S. cerevisiae deletion strains, locus YAL013W, strain DEP1, hits give low values
[2] = S. cerevisiae deletion strains, locus YDR150W, strain NUM1, hits give low values
[3] = S. cerevisiae deletion strains, locus YGR229C, strain SMI1, hits give low values
[4] = S. cerevisiae deletion strains, locus YJR075W, strain HOC1, hits give low values
[5] = S. cerevisiae deletion strains, locus YMR263W, strain SAP30, hits give low values
[6] = S. cerevisiae deletion strains, locus YMR307W, strain GAS1, hits give low values
[7] = S. cerevisiae deletion strains, locus YNL322C, strain KRE1, hits give low values
[8] = S. cerevisiae deletion strains, locus YPL241C, strain CIN2, hits give low values
[9] = S. cerevisiae deletion strains, locus YBR229C, strain ROT2, hits give low values
[10] = S. cerevisiae deletion strains, locus YDL101C, strain DUN1, hits give low values
[11] = S. cerevisiae deletion strains, locus YDL134C, strain PPH21, hits give low values
[12] = S. cerevisiae deletion strains, locus YEL061C, strain CIN8, hits give low values
[13] = S. cerevisiae deletion strains, locus YGR078C, strain PAC10, hits give low values
[14] = S. cerevisiae deletion strains, locus YHR030C, strain SLT2, hits give low values
[15] = S. cerevisiae deletion strains, locus YHR087W, strain rtc3, hits give low values
[16] = S. cerevisiae deletion strains, locus YJR043C, strain POL32, hits give low values
[17] = S. cerevisiae deletion strains, locus YLR039C, strain RIC1, hits give low values
[18] = S. cerevisiae deletion strains, locus YLR058C, strain SHM2 (second series), hits give low values
[19] = S. cerevisiae deletion strains, locus YLR085C, strain ARP6, hits give low values
[20] = S. cerevisiae deletion strains, locus YLR262C, strain YPT6, hits give low values
[21] = S. cerevisiae deletion strains, locus YML094W, strain GIM5, hits give low values
[22] = S. cerevisiae deletion strains, locus YMR219W, strain ESC1, hits give low values
[23] = S. cerevisiae deletion strains, locus YNL153C, strain GIM3, hits give low values
[24] = S. cerevisiae deletion strains, locus YNL298W, strain CLA4 (second series), hits give low values
[25] = S. cerevisiae deletion strains, locus YNR030W, strain Alg12, hits give low values
[26] = S. cerevisiae deletion strains, locus YPL055C, strain LGE1, hits give low values
[27] = S. cerevisiae deletion strains, locus YPR135W, strain CTF4, hits give low values

Measured: normalized growth

CC1(C)CCC=[N+]1[O-]
inactive: [1] 1 | S. cerevisiae deletion strains, locus YAL040C, strain CLN3, hits give low values 1.04 | S. cerevisiae deletion strains, locus YCL061C, strain MRC1 (second series), hits give low values 1.01 | [2] 1 | S. cerevisiae deletion strains, locus YDR363W, strain ESC2, hits give low values 1.02 | S. cerevisiae deletion strains, locus YER002W, strain NOP16, hits give low values 0.98 | [3] 1.05 | [4] 1.03 | [5] 1 | [6] 1.01 | S. cerevisiae deletion strains, locus YNL175C, strain NOP13, hits give low values 0.993 | S. cerevisiae deletion strains, locus YNL197C, strain WHI3, hits give low values 1.01 | S. cerevisiae deletion strains, locus YNL224C, strain SQS1, hits give low values 1 | [7] 1.01 | S. cerevisiae deletion strains, locus YOR083W, strain WHI5 (second series), hits give low values 1.03 | [8] 1

CCOC(=O)CSc1nc2cc(C(F)(F)F)cnc2n1C
inactive: [1] 0.984 | [9] 0.98 | [10] 1.01 | [11] 0.975 | [2] 0.99 | [12] 0.993 | [13] 0.983 | [3] 1.01 | [14] 0.909 | [15] 0.96 | [16] 0.988 | [4] 0.997 | S. cerevisiae deletion strains, locus YKL190W, strain CNB1, hits give low values 1.01 | [17] 1.05 | [18] 0.985 | [19] 1.04 | [20] 1.03 | [21] 0.952 | [22] 0.989 | [5] 0.99 | [6] 1.19 | [23] 1 | [24] 0.961 | [7] 0.982 | [25] 0.988 | S. cerevisiae deletion strains, locus YOL006C, strain TOP1, hits give low values 0.942 | [26] 0.981 | [8] 1.07 | [27] 0.912

COC(OC)c1cc(=O)[nH]c(=S)[nH]1
inactive: [1] 1.01 | [9] 1.02 | [10] 1 | [11] 1.02 | [2] 0.918 | [12] 1.04 | [13] 1.03 | [14] 1.06 | [15] 1.01 | S. cerevisiae deletion strains, locus YJL187C, strain SWE1, hits give low values 1.02 | [16] 1.01 | [4] 1.01 | [17] 1.07 | [18] 1.01 | [19] 1.11 | [20] 1.03 | [21] 1.02 | [22] 1.01 | [5] 1.03 | [6] 1.12 | [23] 1.01 | [24] 1.08 | [7] 1.01 | [25] 1.02 | [26] 0.935 | [8] 0.913 | [27] 1.03 | S. cerevisiae strains, strain wild type, hits give low values 1.01
